The panel holds about 83,000 compounds, 20% with a hit somewhere; the sample as a whole holds those more often.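 Treatment: one concentration, 48 hours, 96-well format. Scoring: percent growth, with anything below 10 considered active.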 Values without a mark were called inactive. Activity calls are given as the source filed them.
These compounds were tested on RPMI-8226 leukemia (assay: NCI-60 one-dose screen, 48 h (100 = growth as untreated, 0 = no growth, -100 = all killed)). Conditions: 10 µM unless noted.
Description: Growth inhibition of the RPMI-8226 human tumor cell line is measured as a screen for anti-cancer activity. Cells are grown in 96 well plates and exposed to the test compound for 48 hours. Compounds are tested at a single concentration, which is 10^-5 M for most compounds. The reported endpoint is percent growth (GI% or GIPRCNT), where numbers from 0 - 100% represent growth inhibition, and numbers from -100% - 0 represent cell death. For example, a value of 40 represents 60% growth inhibition. A value of 0 means no net growth occurred over the course of the experiment. A value of -40 indicates 40% of cells at the beginning of the experiment died by the end of the experiment. A value of -100 means all cells are dead at the end of the experiment.
NCI-60 Human Tumor Cell Lines Screen was performed using the standard one-dose NCI protocol, which is described in more detail at https://dtp.cancer.gov/discovery_development/nci-60/default.htm.
Compounds with GIPRCNT values below 10 were considered active. Activity score was based on GIPRCNT using the following formula: […]
Score is 0 for GIPRCNT values of 100 or above, 50 for GIPRCNT values of 0, and 100 for GIPRCNT values of -100.

Structure (SMILES) | growth
COC1=CC2C=C(C3N(c4ccccc4)NC(=O)[C@@H]4CCCN34)C(=O)NC2C=C1 (stereo not given in full) | 110%
N#CC1(C#N)C2=C(CCCC2)NC(c2c(F)cccc2Cl)C1(C#N)C#N (stereo not given) | 43.4%
C=C1C(=O)O[C@H]2[C@H]1CC/C(COC(=O)N1CCC[C@H]1C(=O)Nc1ccc(OC)c(C(N)=O)c1O)=C\CC[C@@]1(C)O[C@@H]21 | 1.38% (active)
S=c1ssnc1-c1cc2ccccc2o1 | 21.4%
CS(=O)(=O)O[C@@H]1C(=O)N(c2cc3c4ccccc4ccc3c3ccccc23)[C@H]1c1ccc(F)cn1 | 19.8%
CN1CCN(C(=O)[C@@]2(C)CC[C@]3(C)CC[C@]4(C)C(=CC[C@@H]5[C@@]6(C)CC[C@H](OC(=O)c7cccnc7)C(C)(C)[C@@H]6CC[C@]54C)[C@@H]3C2)CC1 | 6.97% (active)
O=C1CC23OC4ON=C(Br)C4C2C(O)c2ccccc2N13 (stereo not given) | 100%
CC(=O)Oc1ccc(O)cc1 | 69.5%
CN(CCC#N)C(=O)Nc1ccccc1 | 107%
O=C(Nc1nc(-c2ccccc2Cl)cs1)c1cc(-c2ccc(Br)cc2)nc2ccccc12 | 29%
C=C1C(=O)O[C@H]2[C@H]1CC/C(COC(=O)CCCCCCC(=O)OC/C1=C/CC[C@@]3(C)O[C@H]3[C@H]3OC(=O)C(=C)[C@@H]3CC1)=C\CC[C@@]1(C)O[C@@H]21 | 2.81% (active)
CCOC(=O)c1c(C)nc2c(c1N)/C(=C/c1cccs1)C(=O)N2Cc1ccccc1 | -21.2% (active)
COc1ccc(-c2nnc(N3CCN(C(=O)CN4CCN(c5ccc(OC)cc5)CC4)CC3)nc2-c2ccc(OC)cc2)cc1 | -59.8% (active)
C=CCn1c(CN2CCN(c3cc4c(cc3F)c(=O)c(C(=O)O)cn4C3CC3)CC2)n[nH]c1=S | 109%
CCCn1cc(/C=N\N=C2\C(=O)Nc3ccc(C)cc32)c2ccccc21 | -24.9% (active)
O=C(O)c1ccc(-n2cc(/C=N/Nc3ccc(Cl)cc3Cl)c(-c3ccccc3)n2)cc1 | 83.2%
CC(=O)OCC1OC(OC2C(COC(C)=O)OC(OCCC[S-])C(OC(C)=O)C2OC(C)=O)C(OC(C)=O)C(OC(C)=O)C1OC(C)=O.[Au+].c1ccc(CN2[CH-]N(Cc3ccccc3)C(c3ccccc3)=C2c2ccccc2)cc1 (stereo not given) | -6.87% (active)
C#C[C@@]1(O)[C@@H](CO)O[C@@H](n2ccc3c(N)ncnc32)[C@@H]1O | 4.21% (active)
COc1ccc2oc(=O)cc(-c3nc4ccc(N)cc4[nH]3)c2c1 | 83.4%
CC(C)CSc1nc(Nc2ccccc2)c(C#N)c(-c2ccc(F)cc2)n1 | 21.6%

Structure (SMILES) | growth
Cc1ccc(SC2c3ccc(C)cc3Oc3nc(N)c(C#N)c(N)c32)cc1 (stereo not given) | 12.8%
Cc1ccc(CS/C(=C\c2ccc([N+](=O)[O-])cc2)C(=O)c2ccc(F)cc2)cc1 | -18.3% (active)
CC(=O)ON1CCCC(P(=O)(OCOC(=O)C(C)(C)C)OCOC(=O)C(C)(C)C)C1=O (stereo not given) | -47.5% (active)
C[C@H]1[C@H](C)CC[C@]2(C(=O)OCCOCCOCC[P+](c3ccccc3)(c3ccccc3)c3ccccc3)CC[C@]3(C)C(=CC[C@@H]4[C@@]5(C)CC[C@H](OC(=O)C(Cl)Cl)C(C)(C)[C@@H]5CC[C@]43C)[C@H]12 | 0.348% (active)
c1ccc2c3c([nH]c2c1)C(c1ccc(C2NCCc4c2[nH]c2ccccc42)cc1)NCC3 (stereo not given) | -40.3% (active)
[2H]c1nc(Nc2ncc3cc(C(=O)N(C)C)n(C4CCCC4)c3n2)c([2H])c([2H])c1N1C([2H])([2H])C([2H])([2H])NC([2H])([2H])C1([2H])[2H] | 31%
COc1ccc2nc(-c3ccc(Cl)cc3)cc(-c3nnc(SC/C(=N/O)c4ccccc4)o3)c2c1 | 41.3%
Cn1c2ccccc2c2c(OC(=O)c3ccccc3)c3c(nc21)-c1ccccc1C3 | 96.2%
COc1ccc(N(C)c2nc(Cl)nc3ccn(C)c23)cc1 | 6.35% (active)
Cc1c(Cl)cccc1NC(=O)c1sc2nc3c(cc2c1N)CCCCC3 | 22.2%
Cn1nc(C(F)(F)F)c(-c2cc(C(F)(F)F)cc(C(F)(F)F)c2)c1-c1ccc(OCc2ccc(Cl)cc2)cc1O | -14.5% (active)
CCOC(=O)c1c(C)nc2c(c1N)/C(=C/c1ccc[nH]1)C(=O)N2Cc1ccc(C(F)(F)F)cc1 | 104%
COC(=O)/C=C1\SC(=Nc2ccc(C(F)(F)F)cc2)N(CCc2c[nH]c3ccccc23)C1=O | -22.5% (active)
O=c1[nH]c2ccccc2cc1-c1nc2ccncc2[nH]1 | -0.575% (active)
COc1ccc(-c2cc(-c3nnc(SCC(=O)Nc4ccc(/C(C)=N\O)cc4)o3)c3ccccc3n2)cc1 | 99%
COc1ccc(C(=O)c2cc(OC)c(C)c(OC)c2)cc1OC(=O)CCl | 28.3%
CCOC(=O)C1=C(C)n2nc(CC#N)c(C#N)c2NC1c1ccc(CC)cc1 (stereo not given) | 102%
CC(=O)c1cc2c(N)c(C(=O)Nc3ccccn3)sc2nc1C | 99.2%
Cc1cnc(SCc2ccc(Cl)cc2)[nH]c1=S | 101%
Oc1ccccc1-c1nc2c3ccccc3c3ccccc3c2o1 | 75.5%

— PubChem BioAssay (NCI)
